Reference: paper PMC5540273 (PLoS ONE, 2017)

Key:
Details in all cases: concentration: 1 μM, replicates: in singlicate; n = 1
ABL2 = test system: ABL2
ACVR1B = test system: ACVR1B
ACVR1 = test system: ACVR1
ACVR2A = test system: ACVR2A
ACVR2B = test system: ACVR2B
ACVRL1 = test system: ACVRL1
ADCK3 = test system: T1, ADCK3
T1 construct: gene CABC1

ADCK4 = test system: ADCK4
AKT1 = test system: AKT1
AKT2 = test system: AKT2
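Also: KINOMEscan kinase panel screen.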

SMILES	%Inh (ABL2) [%]	%Inh (ACVR1B) [%]	%Inh (ACVR1) [%]	%Inh (ACVR2A) [%]	%Inh (ACVR2B) [%]	%Inh (ACVRL1) [%]	%Inh (ADCK3) [%]	%Inh (ADCK4) [%]	%Inh (AKT1) [%]	%Inh (AKT2) [%]
FC(F)(F)c1cc(Nc2nccc(-c3c(-c4ccc(Cl)cc4)nn4ncccc34)n2)ccc1Cl [GW829351]	0	0	0	0	12	0	0	27	0	0
Nc1n[nH]c2nnc(-c3ccccc3)cc12 [SB-517389]	13	0	16	0	4	0	6	16	0	13
O=C(Nc1n[nH]c2nc(-c3ccco3)c(Br)cc12)c1ccc(CN2CCCC2)cc1.O=C(O)[C@H](O)[C@@H](O)C(=O)O [SB-742352]	0	0	24	0	0	0	0	0	0	0
Cl.Fc1ccccc1COc1ccc(Nc2ncnc3ccc(-c4nnc(C(F)(F)F)o4)cc23)cc1Cl [GW424170]	0	0	0	0	0	0	0	22	0	0
CC(C)N1CCC(n2cnc(-c3ccc(F)cc3)c2-c2ccnc(N)n2)CC1 [SB-223132]	0	0	0	22	25	0	31	0	3	0
O=c1cc(N2CCOCC2)nc2n(Cc3cccc(Cl)c3)ccn12 [GSK2296823]	12	0	0	0	0	0	24	0	0	3
CC(=O)Nc1n[nH]c2ncc(-c3ccccc3)cc12 [SB-548492]	11	2	13	37	10	0	0	0	0	0
Cn1cc(-c2ccc3c(c2)CCN3C(=O)Cc2cccc(C(F)(F)F)c2)c2c(N)ncnc21 [GSK2606414]	11	0	0	0	1	4	6	0	0	18
O=C(Nc1ccccc1)Nc1ccc(Oc2ccc3nccn3n2)cc1	27	0	5	24	9	0	15	1	13	0
COc1cc2c(Nc3cccc(NC(=O)c4ccccc4)c3)ncnc2cc1OCCCN1CCOCC1 [GSK223810]	21	7	5	0	0	0	30	12	0	19
Cc1ccc(NC(=O)c2cccc(C#N)c2)cc1-c1ccc(C(=O)Nc2ccncc2)cc1 [GSK1398463]	54	0	18	0	0	2	18	6	0	0
Fc1ccc(Nc2nccc(-c3c(-c4ccc(Cl)cc4)nn4ncccc34)n2)cc1F [GW829058]	19	20	0	0	0	0	0	0	18	9
CCC(CC)(CC)n1cnc2c(N)ncnc21 [SKF-97620]	1	10	0	0	0	0	0	9	11	0
CNc1nccc(-c2c(-c3ccc(F)cc3)ncn2CCCN2CCOCC2)n1 [SB-222516]	12	19	8	4	4	15	1	0	18	0
CSc1nn2c(=O)cc(N3CCOCC3)nc2n1Cc1cccc(Cl)c1Cl [GSK2347225]	14	0	18	0	12	0	18	28	0	9
Nc1nccc2scc(-c3ccc4c(c3)CCN4C(=O)Cc3cc(F)ccc3F)c12 [GSK2587663]	18	0	0	0	0	0	24	35	0	17
Cl.Cn1ccc(-c2cccc(Nc3ccnc4cc(-c5nccs5)ccc34)c2)n1 [GW525701]	10	0	3	0	0	0	6	55	0	7

SMILES	%Inh (ABL2) [%]	%Inh (ACVR1B) [%]	%Inh (ACVR1) [%]	%Inh (ACVR2A) [%]	%Inh (ACVR2B) [%]	%Inh (ACVRL1) [%]	%Inh (ADCK3) [%]	%Inh (ADCK4) [%]	%Inh (AKT1) [%]	%Inh (AKT2) [%]
Cl.O=S(=O)(c1cccc(F)c1)c1ccc(Nc2ncnc3cc(Br)sc23)cc1Cl [GSK306886]	0	0	18	0	0	7	11	22	0	3
Nc1nc(-c2ccccn2)c(-c2ccnc3ccccc23)s1 [GW548057]	14	59	18	0	56	0	9	44	0	0
Cn1ccc2ncnc(Oc3ccc(NC(=O)Nc4cccnc4)c(Cl)c3)c21	11	0	0	0	0	0	0	0	0	8
Nc1nc(-c2cccnc2)c(-c2ccnc3ccccc23)s1 [GW684083]	12	10	32	0	0	12	24	45	0	1
Cl.Cl.c1ccc(-c2cc3ccncc3cc2OC2CCNCC2)cc1 [GSK1122999]	8	0	22	0	0	0	22	42	0	0
Nc1nc(-c2ccc3c(N)n[nH]c3c2)cc(N2CCCCC2)n1 [GSK2228768]	12	0	0	0	0	0	0	6	0	0
Clc1cccc(-c2nc(Nc3ccncc3)c3ccccc3n2)c1 [GW873004]	28	72	0	25	15	9	30	20	11	0
CCCc1ccc(S(=O)(=O)NC2CCN(c3ccnc(Nc4ccc(OC)cc4)n3)C2)cc1 (stereo not shown) [GSK1379737]	14	0	0	0	0	0	0	66	0	0
Nc1nc(-c2ccc3c(N)n[nH]c3c2)cc(N2CCC[C@@H](C(=O)Nc3ccccc3)C2)n1.O=C(O)C(F)(F)F.O=C(O)C(F)(F)F [GSK2288359]	0	0	0	0	0	0	0	11	0	7
O=C(NCCCN1CCCC1=O)c1cnc(NCc2cc(Cl)ccc2Cl)nc1NC1CCNCC1	0	0	0	0	0	0	9	0	0	0
NC(=O)c1sc(-n2cnc3ccccc32)cc1OCc1ccccc1F [GSK1024306]	8	0	0	0	2	0	5	7	0	0
COc1cc2ncnc(Nc3ccc(OCc4ccccc4Br)c(Cl)c3)c2cc1OC.Cl [GI261590]	16	0	0	0	4	0	22	37	0	5
N#Cc1ccc(Oc2ccc(Nc3ncnc4cc[nH]c34)cc2Cl)cc1	12	15	1	27	25	6	13	8	0	0
OCCOCCn1ccc2ncnc(Nc3ccc(Oc4cccc(Cl)c4)c(Cl)c3)c21	0	0	0	8	0	0	2	0	0	0
Cc1ccc(C)c(NC(=O)NCCNc2ccnc(Nc3ccc(F)cc3)n2)c1 [GSK1379878]	0	0	0	0	0	0	0	10	0	0
CNc1nccc(-c2c(-c3ccc(F)cc3)ncn2C2CCN(C)CC2)n1 [SB-222903]	0	0	0	0	0	0	0	22	0	2
Fc1ccc(-c2ncn(CCCNCc3ccccc3)c2-c2ccncc2)cc1	12	10	2	0	0	17	0	0	19	12
